High-throughput results from PubChem BioAssay.
Many of the other results were omitted from the sample, so hits are more common in it than they were.
RBX1-CUL1 inh = inhibitors of human ROC1-CUL1 ubiquitin ligase activity; in vitro K48 di-Ub FRET, acceptor:donor ratio, 45 min; P62877+Q13616; actives 0.6% (n = 140,000); inhibition, % at 10 µM; AID 1347404; in the data active = inhibition above about 25%
Target sequence (P62877 whole entry, looked up): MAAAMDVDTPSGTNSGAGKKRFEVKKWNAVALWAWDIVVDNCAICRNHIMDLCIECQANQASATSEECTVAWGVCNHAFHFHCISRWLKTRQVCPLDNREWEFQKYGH
Target sequence (Q13616 whole entry, looked up): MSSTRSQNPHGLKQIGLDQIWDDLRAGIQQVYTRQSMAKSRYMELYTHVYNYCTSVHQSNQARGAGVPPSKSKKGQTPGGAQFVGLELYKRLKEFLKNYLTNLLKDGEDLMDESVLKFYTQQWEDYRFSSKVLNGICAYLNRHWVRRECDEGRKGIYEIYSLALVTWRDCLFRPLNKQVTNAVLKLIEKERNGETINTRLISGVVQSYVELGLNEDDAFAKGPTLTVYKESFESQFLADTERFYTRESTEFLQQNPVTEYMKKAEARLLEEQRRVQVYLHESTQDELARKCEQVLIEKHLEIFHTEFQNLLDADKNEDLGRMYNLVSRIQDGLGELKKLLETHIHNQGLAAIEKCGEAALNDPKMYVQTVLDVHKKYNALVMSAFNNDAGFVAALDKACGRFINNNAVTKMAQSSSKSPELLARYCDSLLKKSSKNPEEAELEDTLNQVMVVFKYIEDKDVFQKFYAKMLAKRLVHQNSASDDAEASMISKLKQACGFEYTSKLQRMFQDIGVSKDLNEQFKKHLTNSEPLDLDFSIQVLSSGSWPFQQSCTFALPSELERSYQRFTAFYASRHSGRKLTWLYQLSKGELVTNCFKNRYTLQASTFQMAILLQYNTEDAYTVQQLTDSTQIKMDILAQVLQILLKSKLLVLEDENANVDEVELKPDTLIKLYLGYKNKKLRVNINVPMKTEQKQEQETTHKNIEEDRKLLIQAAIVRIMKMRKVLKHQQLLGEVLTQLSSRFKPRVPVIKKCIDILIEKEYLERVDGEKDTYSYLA
A number is an active result; – = inactive.

SMILES	RBX1-CUL1 inh
COC(=O)CN1C(=O)S/C(=C/c2cc(Br)c(Sc3ccc(Cl)cc3)o2)C1=O	–
C=CCN1C(=O)/C(=C/c2ccc(-c3cccc(C(F)(F)F)c3)o2)C(=O)NC1=S	102.6
COc1ccc(C(=O)Nc2ccc(N(C)C(C)=O)cc2)cc1	–
Cc1ccccc1NC(=O)c1c(C)nc(SCC(=O)c2ccc(O)c(O)c2)c(C#N)c1-c1cccnc1	27.9
CCOc1ccc(S(=O)(=O)N2CCSC2c2ccc3c4c(cccc24)CC3)cc1 (configuration not stated)	–
Cc1ccc(S(=O)(=O)Nc2cc3c4c(cccc4c2)-c2ccccc2-3)cc1	–
O=C1c2ccccc2N(c2ccccc2)C(=O)C1Sc1ccccc1 (configuration not stated)	–
O=C(/C=C/c1ccco1)Nc1cccc2c1C(=O)N(c1ccccc1)C2=O	–
CN1CCC(OC(=O)COc2ccccc2)CC1	–
CCOC(=O)c1c(C)sc(-c2c(-c3ccc4c(c3)OCCO4)[nH]c3c2c(=O)[nH]c(=O)n3C)c1O	30.5
CN(C)CC1=Nc2ccccc2C1=O	–
C#CCOC(=O)c1ccccc1Oc1nc(OC)cc(OC)n1	–
Clc1ccccc1CSc1nncn1NCc1ccccc1	–
COc1ccc(C(=O)c2coc3c2cc(O)c2ccccc23)cc1	–
Cc1ccccc1Nc1ccccc1C(=O)N1CCCCC1	–
Cc1ccc(CNC(=O)c2cc3cc(C)ccc3n2C)cc1	–
C=C(C)CN1N=C(C)Cn2c1nc1c2c(=O)n(CC(=C)C)c(=O)n1C	–
Cc1cc(C)c2c(=O)[nH]c(SCC(=O)c3ccc(O)c(O)c3)nc2n1	–
CCOC(=O)c1c(C)sc(-c2c(-c3ccc(OC)c(F)c3)[nH]c3[nH]c(=O)[nH]c(=O)c23)c1O	–
O=C1N=c2ccc([N+](=O)[O-])cc2=C1N=Nc1c(O)[nH]c2ccc([N+](=O)[O-])cc12	44.6
Cc1cc(S(=O)(=O)C(CNC(=O)c2ccc(F)c(F)c2)c2cccs2)ccc1F (configuration not stated)	–
COC(=O)c1ccccc1-n1c(C)cc(/C=C2\C(=O)NC(=S)N(c3ccc(OC)cc3)C2=O)c1C	–
Cc1cc(C(=O)Nc2cc(Cl)ccc2Cl)no1	–
CN(C)C(=O)c1csc2nc(-c3ccc(C(F)(F)F)cc3)cn12	–
CC(C)Cc1nnc(NC(=O)CCN2C(=O)c3ccccc3C2=O)s1	–
SMILES	RBX1-CUL1 inh
Cc1ccc(NC(=O)CN2C(=O)S/C(=C\c3ccccn3)C2=O)cc1C	–
CCCOC(=O)c1cccc(N=C2NC(=O)/C(=C\c3cc(C(C)C)c(OC)cc3C)S2)c1	–
COc1cc(/C=C2\C(=O)NN(c3ccccc3)C2=O)cc(I)c1OCc1ccc(Cl)c(Cl)c1	–
C=CCN1C(=O)/C(=C\c2cccc(OC)c2OC)C(=O)NC1=S	–
CC(=O)c1ccc(NC(=O)C2=CC(c3ccc(C)cc3)=NS(=O)(=O)N2C)cc1	–
O=C(Nc1ccc(F)cc1F)c1cccc(COc2ccc3ccccc3c2)c1	–
Cc1cccc(OCCCOc2c(Cl)cc(Cl)cc2/C=C2\C(=O)NN(c3ccccc3)C2=O)c1	–
O=C(NCc1ccco1)c1nn2c(C(F)(F)F)cc(-c3cc(Br)cs3)nc2c1Br	–
CC(C)(C)c1cc(Br)ccc1OCC(=O)Nc1ccccc1	–
CC(C)Cn1c(CN2CCCC(C)C2)cnc1S(C)(=O)=O (configuration not stated)	–
COc1ccc2oc(-c3ccc(C)c(NC(=O)Cc4ccc(Cl)cc4)c3)nc2c1	–
O=C1c2c(Cl)c(Cl)c(Cl)c(Cl)c2C(=O)C1C(c1ccccc1)c1ccccc1	61.6
Cc1ccccc1NC(=O)CN1C(=O)S/C(=C\c2cccn2-c2cccc(C(=O)O)c2)C1=O	51.2
CCCCCCCc1nn2c(N)c(C=C3C=C(Cl)C(=O)C(Cl)=C3)c(=O)nc2s1	95.2
CCn1c(SCC(=O)Nc2c(C)cccc2C)nnc1-c1nonc1NC(C)=O	–
Cc1nn(Cc2ccc(Br)cc2)c(C)c1NC(=O)c1cc2nc3c(c(C(F)(F)F)n2n1)CCc1ccccc1-3	–
Cc1ccc(N=C2C(=O)N(C)c3cccc4c3C2c2ccccc2C4=O)cc1 (configuration not stated)	–
CCOc1ccc(-n2c(SCC(N)=O)nc3c(oc4ccccc43)c2=O)cc1	–
CC(=O)N1CCCC1c1nc2ccccc2n1Cc1ccccc1F (configuration not stated)	–
Cc1cc(C)n(Cc2cc(C(=O)N3CCCC3c3nccs3)n[nH]2)n1 (configuration not stated)	–
CCn1cc(C(=O)N2CCCC(C(=O)c3ccc4ccccc4c3)C2)cn1 (configuration not stated)	67.5
CC(=O)N=C1C(=O)c2c(NC(C)=O)cccc2C(=O)C1Br (configuration not stated)	60.1
CCSc1nnc(NC(=O)/C=C/c2ccco2)s1	–
O=C1C=CC(Br)=CC(C(=O)/C=C/c2ccc(Cl)cc2)C1=O (configuration not stated)	–
CCOc1ccc2nc(SC3CC(=O)N(c4cccc(Cl)c4)C3=O)sc2c1 (configuration not stated)	–
SMILES	RBX1-CUL1 inh
C=CCN1C(=O)NC(=O)/C(=C/c2ccccc2OCc2ccc(Cl)cc2Cl)C1=O	–
CCCCCCCC1=NN2C(=N)/C(=C/c3ccc(-c4cccc(C(=O)O)c4)o3)C(=O)N=C2S1	96.8
O=C(/C=C/c1ccco1)NCC12CC3CC(C1)CC(CNC(=O)/C=C/c1ccco1)(C3)C2	103.3
CCOc1ccc(S(=O)(=O)N(C)CC(=O)N2CCCCC2)cc1C	–
COC(=O)c1ccc(C(=O)OC)c(NC(=O)CCc2ccccc2)c1	–
COc1ccc(-c2ccc(NS(=O)(=O)c3cccc(C)c3)cc2)nn1	–
O=C(O)c1ccc(C2Nc3ccccc3-c3nnc(SCc4ccc(Cl)cc4)nc3O2)cc1 (configuration not stated)	25.7
COc1ccc(N=C2SC(=Nc3ccccc3)C(=Nc3ccccc3)N2c2ccc(OC)cc2)cc1	–
CC(=O)c1c(C)nnn1-c1nonc1-c1ccccc1	–
Cc1ccc(Cl)cc1-c1ccc(/C=C2/C(=O)NC(=S)N(c3ccc(F)cc3)C2=O)o1	45.9
COc1cc(/C=C2\C(=O)NN(c3ccccc3)C2=O)ccc1OCCCOc1ccccc1	–
O=C(c1ccc2ccccc2c1)C1CCCN(C(=O)CCN2CCCC2=O)C1 (configuration not stated)	–
Cc1sc(C)c(-c2ccsc2)c1-c1ccsc1	–
Cc1ccc(-c2nn3c(-c4cccs4)c(C#N)cnc3c2Br)cc1	–
O=C1NN(c2ccccc2)C(=O)/C1=C/c1cc(Cl)cc(Cl)c1OCCCOc1ccc(Cl)cc1	–
CN1CCN(C(=O)c2c(NC(=O)c3ccccc3)sc3c2CCCC3)CC1	–
CC1CCCCN1C(=O)CSc1nnc(-c2ccccc2Cl)o1 (configuration not stated)	–
CCCc1cc(CN(C)C(=O)Nc2ncn(CC)n2)[nH]n1	–
CC(=O)c1sc(N2C(=O)C(=O)C(C(=O)c3cc4ccccc4o3)C2c2ccc(OCc3ccccc3)cc2)nc1C (configuration not stated)	–
CC#CCCC(=O)Nc1ccccc1F	–
CN=C1CC=CC=C(C(=O)/C=C/c2cc(C)ccc2C)C1=O	–
COc1cc(/C=C2\SC(=O)N(c3ccc(Cl)cc3)C2=O)ccc1OCC#N	–
NC(=O)c1c(SCC(=O)c2ccccc2)sc(C(=O)c2ccccc2)c1N	31.1
Cc1nnc(N2C(=O)C(=O)C(C(=O)c3cc4ccccc4o3)C2c2cccc(Oc3ccccc3)c2)s1 (configuration not stated)	34.8
CCCCNC(=O)c1sc2ncccc2c1-n1cccc1	–
Cc1nnc(N2C(=O)C(=O)C(C(=O)c3cc4ccccc4o3)C2c2ccc(Cl)c(Cl)c2)s1 (configuration not stated)	–
O=C(Cc1ccccc1Cl)N1CCN(c2ncccn2)CC1	–
Cc1ccc2cc3cc(C(=O)N4CCN(c5ccc(Cl)cc5)CC4)oc3nc2c1	–
